# Screening data: PubChem, National Center for Advancing Translational Sciences (NCATS)
# L3MBTL1 block: L3MBTL1 (human) inhibition; Q9Y468; AlphaScreen L3MBTL1–H3K9me1 peptide binding; Potency, µM (series often up to 57.1 µM), for the others: at the highest dose activity, negative = inhibition, most hits filed as inhibitors; 230,000 tested, 0.66% active; note: potency is the fitted concentration of half-maximal effect; % is set by controls: 0 for no effect and ±100 for the full control effect; nearly all actives have a fitted effect of over 60% in size
#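 AlphaScreen assay: L3MBTL1 (50 nM final) was preincubated 30 min at room temperature with biotinylated H3(1-15)K9me1 peptide (75 nM final), then 30 min with library compounds; streptavidin donor and nickel chelate acceptor beads (10 ug/mL final) added, 30 min dark.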
# Pol beta inh: blocks human DNA polymerase beta activity | Potency, µM (doses to about 114 µM), for the others: at the highest dose activity change, negative = inhibition, hits mostly inhibitors | 340,000 tested, 1.3% active | Pol beta primer extension/strand displacement, fluorescence kinetic; note: potency is the fitted concentration of half-maximal effect; % is set by controls: 0 for no effect and ±100 for the full control effect
#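 Pol beta (10 nM) and compounds were preincubated 15 min at room temperature, then 50 nM substrate (final) started primer extension/strand displacement. Reads were taken at 0 and 10 min; concentration-response data were fitted to a four-parameter Hill equation.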
# Pol kappa inh-1: inhibitors of human DNA polymerase kappa; Potency, µM (titrated, usually from 107 µM), inactives show at the highest dose activity, negative = inhibition, usual class: inhibitors; purified Pol kappa, fluorescent DNA synthesis assay, 10 min; AID 588579; 400,000 tested, 0.53% active; Q9UBT6; note: potency is the fitted concentration of half-maximal effect; % is set by controls: 0 for no effect and ±100 for the full control effect
#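 Pol kappa 10 nM + cpd, 15 min RT; start w/ substrate 50 nM final; fluorescence kinetic read, 0 and 10 min. Neg ctrl: buffer, no enzyme.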
# WRN inhibitor: inhibitors of human WRN helicase. AID 651768. WRN helicase unwinding, fluorescent forked duplex, kinetic. Q14191. Potency, µM (top dose mostly 114 µM), for inactives: top-dose activity change, negative = inhibition, most hits filed as inhibitors. 360,000 tested, 0.46% active; note: potency is the fitted concentration of half-maximal effect; % is set by controls: 0 for no effect and ±100 for the full control effect; nearly all actives have a fitted effect of over 55% in size
#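 Primary qHTS, 1536-well format. 20 nM WRN + compound, 15 min RT; start with 100 nM forked fluorophore/quencher duplex, 2 mM ATP (final); kinetic read ex 525/em 598 nm.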
# Pol eta inh-1: blocks human DNA polymerase eta activity; AID 588591; Potency, µM (top dose mostly 114 µM), for inactives: at the highest dose activity change, negative = inhibition, hits mostly inhibitors; recombinant Pol eta, fluorescent DNA replication assay; 390,000 tested, 1.2% active; Q9Y253; note: potency is the fitted concentration of half-maximal effect; % is set by controls: 0 for no effect and ±100 for the full control effect
# Target sequence (Q9Y253 whole entry, looked up): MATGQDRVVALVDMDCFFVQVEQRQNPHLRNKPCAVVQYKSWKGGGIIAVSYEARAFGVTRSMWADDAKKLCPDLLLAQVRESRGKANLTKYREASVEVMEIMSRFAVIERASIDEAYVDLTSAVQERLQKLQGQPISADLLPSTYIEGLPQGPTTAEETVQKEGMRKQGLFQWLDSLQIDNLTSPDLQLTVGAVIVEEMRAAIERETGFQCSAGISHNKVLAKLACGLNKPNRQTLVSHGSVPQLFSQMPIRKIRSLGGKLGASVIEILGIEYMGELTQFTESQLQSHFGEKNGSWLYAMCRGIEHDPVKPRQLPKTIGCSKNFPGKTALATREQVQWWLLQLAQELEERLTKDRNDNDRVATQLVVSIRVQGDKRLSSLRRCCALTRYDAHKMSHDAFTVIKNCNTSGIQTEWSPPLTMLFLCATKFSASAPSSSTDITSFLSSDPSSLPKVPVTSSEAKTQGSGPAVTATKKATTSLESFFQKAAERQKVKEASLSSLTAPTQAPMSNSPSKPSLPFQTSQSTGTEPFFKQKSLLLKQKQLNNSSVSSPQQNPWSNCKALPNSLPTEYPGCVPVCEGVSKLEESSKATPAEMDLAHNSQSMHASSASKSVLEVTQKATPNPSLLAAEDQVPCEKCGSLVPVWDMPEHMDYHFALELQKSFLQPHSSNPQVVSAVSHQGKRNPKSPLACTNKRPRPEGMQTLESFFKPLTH
#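 Pol eta (10 nM) was preincubated with compounds for 15 min at room temperature, after which fluorescent replication substrate (50 nM final) was added to start the reaction. Fluorescence was read kinetically at 0 and 10 min.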
# POLI inh: blocks human DNA polymerase iota activity; Potency, µM (top dose mostly 115 µM), inactives show top-dose activity, negative = inhibition, usual class: inhibitors; Pol iota fluorescent replication assay, 10 min; Q9UNA4; AID 588590; 390,000 tested, 1% active; note: potency is the fitted concentration of half-maximal effect
#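 Pol iota at 10 nM preincubated 15 min with compounds at room temperature; reaction started with fluorescent substrate, 50 nM final. Fluorescence read kinetically at 0 and 10 min; buffer-only wells as negative control.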
# GALK confirm: galactokinase (human) inhibition, confirmation; Potency, µM (series often up to 115 µM), without a hit: at the top dose activity, negative = inhibition, hits mostly inhibitors; purified GALK, Kinase-Glo ATP depletion luminescence; 150 tested, 70% active; shares compounds with Pol eta inh-1; AID 2015
# GALK redox cs: generates H2O2 by redox cycling, flagging GALK artifacts. 150 tested, 40% active. Phenol red-HRP H2O2 redox cycling, absorbance 600 nm. AID 2035. shares compounds with Pol eta inh-1. Potency, µM (top dose mostly 115 µM), for the others: at the highest dose activity change, negative = H2O2 signal, most hits filed as inhibitors
# HEK293 tox: HEK-293 cytotoxicity, GALK inhibitor secondary; shares compounds with Pol eta inh-1; HEK-293 viability, ATP luminescence (CellTiter-Glo), 24/48 h; Potency, µM (highest dose often 46.1 µM), for inactives: at the highest dose activity change, negative = cytotoxicity, usual class: inhibitors; 170 tested, 10% active; AID 2547; note: potency is the fitted concentration of half-maximal effect; % is set by controls: 0 for no effect and ±100 for the full control effect
# Pol kappa inh-2: confirmation of human DNA polymerase kappa inhibitors. 920 tested, 76% active. purified Pol-kappa, fluorescent strand-displacement substrate. Potency, µM, actives largely listed as inhibitors. shares compounds with Pol eta inh-1; note: potency is the fitted concentration of half-maximal effect
# Pol eta inh-2: confirmation of human DNA polymerase eta inhibitors | shares compounds with Pol eta inh-1 | Pol eta primer extension, TAMRA/BHQ fluorescence, 10 min | Potency, µM, usual class: inhibitors | 2,600 tested, 64% active; note: potency is the fitted concentration of half-maximal effect
# The depositor's hits bear a star; ? = inconclusive; . = no result shown; [ ] = dose if it differs, or a comment. Only some compounds are listed: those with a hit (about 2.5% of all), similar ones and a draw of the others. Calls come from the whole dose curve; as a rule, active = well fitted curve in the direction sought with a large enough effect; inconclusive = small, poorly fitted or top-dose-only effect, or another doubt; inactive = no such curve, though single readings can be large; an effect the other way counts as inactive or inconclusive.
SMILES,L3MBTL1 block,Pol beta inh,Pol kappa inh-1,WRN inhibitor,Pol eta inh-1,POLI inh,Pol eta inh-2,others
O=C1CSC(=S)N1N=Cc1ccc(Cl)s1,.,.,?,20µM*,?,14µM*,54*,Pol kappa inh-2=17*
CCOc1ccc(S(=O)(=O)NCc2ccc3c(c2)CCN3C(=O)c2ccc(C)cc2)cc1,.,3%,-6%[60.1 µM],.,-17%,12%,.,
COc1cc(N)c2ncccc2c1SC,.,.,.,1%,-22%,.,.,
O=C1C(C2=C(O)c3ccccc3C2=O)=Nc2ccccc21,?,9%,-22%,-26%,32µM*,27%,.,GALK confirm=24µM*;GALK redox cs=15µM*;HEK293 tox=9%
N#Cc1ccccc1NC(=O)C(=O)NCC(c1cccnc1)N1CCc2ccccc2C1 (stereo not given),.,-13%,-10%,.,-23%,14%,.,
O=C(COc1ccc(F)cc1)Nc1nc(-c2cccnc2)cs1,.,.,.,-16%,35µM*,.,?,
CC(C)[C@H](NS(=O)(=O)c1ccc2c(c1)OCCO2)C(=O)OCC(=O)Nc1ccccc1,6%,2%,-3%,1%,?,-9%,.,
Cc1cccc(Oc2ccccc2NS(=O)(=O)c2ccc(CCC(=O)O)cc2)c1,?,.,-44%,-3%[11.6 µM],20µM*,?,85*,Pol kappa inh-2=19*
Cc1cc(C)n2c(SCC(O)=C(C#N)c3nc4ccccc4[nH]3)nnc2n1,.,.,?,?,25µM*,11µM*,?,
CCOC(=O)COc1ccc(C(=O)c2ccccc2)c(O)c1,9%,12%,3%,-2%,-12%,?,.,
COc1cc(NC(=O)c2ccc3c(SCC(=O)O)c4c(nc3c2)CCC4)cc(OC)c1OC,.,-4%,?,-17%[11.6 µM],18µM*,?,54*,
Cc1ccc(S(=O)(=O)N2CCC(C(=O)NN3CCCCC3)CC2)cc1,0%,.,-13%,-21%,-1%,10%,.,
Cc1nc2ccc(S(=O)(=O)NC(C(=O)N3CCn4c3nc3ccccc34)C(C)C)cc2s1 (stereo not given),0%,26%,-7%,-4%,-10%,-24%,.,
O=C(/C=C/c1ccco1)c1ccc(NC(=O)C23CC4CC(CC(C4)C2)C3)cc1,22µM*,7.1µM*,?,?,10µM*,?,?,
CC1(C(=O)NNC(=O)c2ccc(=O)oc2)CC1Br (stereo not given),-25%,?,?,?,20µM*,?,34*,
O=C(O)C1Cc2ccccc2CN1C(=O)COc1ccc(Cl)cc1Cl (stereo not given),.,?,-42%,-7%[11.6 µM],25µM*,12%,?,
COc1ccc2[nH]c(O)c(N=NC(=O)c3ccc(NS(=O)(=O)c4cccs4)cc3)c2c1,-30%,.,79µM*,?,3.5µM*,40µM*,38*,Pol kappa inh-2=17*
CCOc1cc(/C=C2/SC(=S)N(CC(=O)O)C2=O)ccc1OC(=O)c1cccs1,-25%,-22%,-3%,-11%[11.6 µM],?,?,.,
